This passage reports growth rescue results from PubChem BioAssay AID2716 (Broad Institute, 2010).

Screen size: about 320,000 compounds; about 3,300 (1%) were called active. This excerpt belongs to a sample that is enriched for actives. Values without a mark were called inactive.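 Rule for the calls: active = every valid replicate shows activation above 250% relative to neutral control wells; inactive = the rest, any valid replicate at or below 250%.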

A short description of the assay: restored growth of temperature-sensitive Mot1-301 yeast – S. cerevisiae, ATP luminescence, 38.5C, SUMOylation pathway inhibitor project, primary screen (AID 2716).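 Note: OY570 slx delta 5 strain wells were the positive control but not used for scaling.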 The following applies: S. cerevisiae Mot1-301 growth rescue, at 18.8 µM, stronger effect = higher value, percent above DMSO median, 100 means doubled.
`CCC(C)(C)NC(=O)C(c1cccc(OC)c1OC)N(CC(C)C)C(=O)CCC(=O)Nc1cc(C)on1` (stereo unspecified): the growth rescue was 13.1%.

For `COc1ccc(/C=N/NC(=O)Cn2cc(C(F)(F)F)ccc2=O)cc1`, the growth rescue was 0.303%.

As for `O=C(CP(=O)(c1ccccc1)c1ccccc1)N1CCOCC1`, the growth rescue is 634% (active).

Take `CSc1nc2ccc(NC(=O)c3c(F)cccc3F)cc2s1`: the growth rescue is 423% (active).

Consider `O=C(Nc1ccccc1)Nc1ccc(C(F)(F)F)cn1`, for which the growth rescue is -19.3%.

Consider `COc1ccc(N2CCN(C(=O)COC(=O)c3cccc(S(=O)(=O)Nc4ccccc4OC)c3)CC2)cc1`, for which the growth rescue was -0.984%.

Regarding `CC(=O)c1cc(CN2CCC(n3nccc3NC(=O)c3ccccc3Cl)CC2)cs1`, the growth rescue was 13.8%.

On to `COc1ccc(Cc2nnc(SCC(=O)N(c3ccccc3)C(C)C)n(N)c2=O)cc1`, for which the growth rescue was 2.77%.

Take `CC(=O)N1CCc2cc(Br)cc(S(=O)(=O)CCC(=O)Nc3c(C)n(C)n(-c4ccccc4)c3=O)c21`: the growth rescue was 461% (active).

Take `O=C(CSCc1cccs1)N1CCCC1`: the growth rescue was -5.87%.

Consider `Nc1nc(COC(=O)CCC(=O)c2ccc(Cl)cc2)nc(Nc2ccccc2)n1`, for which the growth rescue was 18.5%.

With `NC(=O)c1nnsc1-c1ccc(-c2snnc2C(N)=O)cc1`, the growth rescue was 18.5%.

As for `COc1cc(CN2CCNC(=O)C2CC(=O)NCCc2ncccc2C)cc(OC)c1` (stereo unspecified), the growth rescue was 662% (active).

On to `O=C(NCc1ccc(Cl)cc1)C(=O)NCC1CCCN1S(=O)(=O)c1cccs1` (stereo unspecified), for which the growth rescue is -0.245%.

As to `CC1=NC2(CCCc3c2no[n+]3[O-])N(O)C1(C)C` (stereo unspecified), the growth rescue is 465% (active).

`Cc1ccc(-n2c(SCC(=O)Nc3ccc4c(c3)OCO4)nnc2-c2ccoc2C)cc1`: the growth rescue is -1.21%.

Regarding `CC1CCCN(Cc2nc3c(c(=O)n(C)c(=O)n3C)n2CC(=O)c2ccccc2)C1` (stereo unspecified), the growth rescue is -2.98%.

Turning to `O=C(Cc1ccccc1Cl)N1CCOCC1`, the growth rescue is 9.61%.

Turning to `COc1ccccc1Nc1nnc(SC(C)C(=O)NC2CC2)s1` (stereo unspecified), the growth rescue is -11.6%.

As to `N#C/C(=C(\O)CCl)c1nnc2n1CCCCC2`, the growth rescue was 10%.

With `COC(=O)C1[C@H]2SC(C)(C)C(C(=O)OC)N2C(=O)N1Cc1nc2ccccc2s1` (stereo partly specified), the growth rescue was -13.8%.

With `O=C1CC(c2ccccc2)C(=O)N1c1cccc(O)c1` (stereo unspecified), the growth rescue is 564% (active).

Consider `COc1ccccc1N1CCN(/N=C/c2ccc(O)cc2O)CC1`, for which the growth rescue is 115%.

Consider `CC1CC(C)CN(C(=O)CCNC(=O)Cn2cnc3ccccc3c2=O)C1` (stereo unspecified), for which the growth rescue is 0.101%.

For the compound `COc1ccc(NC(=O)COC(=O)Cn2c(C)nc3ccccc32)cc1OC`, the growth rescue was -5.7%.

On to `NC(=O)C1CCN(C(=O)COc2ccc3c4c(c(=O)oc3c2)CCC4)CC1`, for which the growth rescue is 296% (active).

Regarding `CC1CCCCN1C(=O)Cn1c(=O)oc2cc(S(=O)(=O)N3CCCCC3)ccc21` (stereo unspecified), the growth rescue is 12%.

As to `COc1ccc(/C(C)=N/NC(=O)CCC(=O)Nc2ccc(Cl)cc2Cl)c(OC)c1`, the growth rescue is 28.5%.

`O=C(O)Cn1c(Cc2ccccc2)nc2ccccc21`: the growth rescue was -4.16%.

Consider `CCOc1ccc2nc(N(CCN(C)C)C(=O)c3ccc4ccccc4c3)sc2c1`, for which the growth rescue was 74.9%.

With `COc1ccc(NS(=O)(=O)c2ccc(C(=O)Nc3c(C)n(C)n(-c4ccccc4)c3=O)cc2)cc1`, the growth rescue is -8.97%.

In the case of `O=C(O)CSC(NC(=O)c1cccnc1)(C(F)(F)F)C(F)(F)F`, the growth rescue is -13.2%.

`Cc1ccnc(N2C(=O)c3ccccc3C2Nc2ccc3c(c2)OCCO3)c1` (stereo unspecified): the growth rescue was -14%.

As for `COc1cc(OC)cc(C(=O)NCC(=O)OCC(=O)NC(C)CCc2ccccc2)c1` (stereo unspecified), the growth rescue was -11.2%.

Turning to `COc1ccc(OCCC(=O)c2ccc(OC)cc2)cc1`, the growth rescue was 614% (active).

Turning to `C/C(CC(C)C)=N\Oc1nc(C)cc(C)n1`, the growth rescue is -10.5%.

For the compound `CCOc1ccc(C(C(=O)NCCOC)N(CCOC)C(=O)CCC(=O)Nc2ccccn2)cc1` (stereo unspecified), the growth rescue is 0.544%.

On to `Cc1ccc(-c2nc(COC(=O)c3c(C)noc3C)cs2)cc1`, for which the growth rescue is 0.699%.

With `CC1CCCCN1CCCNc1ccc(C(CC(N)=O)NC(=O)c2ccccc2)cc1[N+](=O)[O-]` (stereo unspecified), the growth rescue is -18.3%.

Turning to `CCOc1c(OC)cc(C2C(C#N)=C(N)Oc3n[nH]c(-c4ccncc4)c32)cc1OC` (stereo unspecified), the growth rescue was 365%.

As for `COc1ccc(OC)c2c(N)c(C#N)c(C(F)(F)C(F)(F)F)nc12`, the growth rescue is 790% (active).

On to `CC(CNc1ccc([N+](=O)[O-])c2cccnc12)Nc1c([N+](=O)[O-])cc(C(F)(F)F)cc1[N+](=O)[O-]` (stereo unspecified), for which the growth rescue was 469%.

Turning to `CC(C)(C)c1cc(C(=O)NN)n(Cc2ccc(Cl)cc2Cl)n1`, the growth rescue is 207%.

For `Cc1ccc(S(=O)(=O)N2[C@@H](c3ccc(Br)cc3)C(C(=O)O)=C[C@H]2CC2CCCC2)cc1`, the growth rescue is 800% (active).

`COC(=O)/C=C\C(=O)Nc1cccc([N+](=O)[O-])c1`: the growth rescue was 362% (active).

Consider `Cc1cc(C)cc(OCC(=O)NC(C)c2ccccc2)c1` (stereo unspecified), for which the growth rescue is 14.1%.

`CSCCC(NC(=O)c1ccccc1)C(=O)N1CCCCCCC1` (stereo unspecified): the growth rescue was -4.42%.

Turning to `COCCCN1C(=O)c2ccc(C(=O)OCC(=O)NCc3ccccc3OC)cc2C1=O`, the growth rescue is -4.61%.

Turning to `COc1ccc(/C=N/OCc2ccccc2C#N)c(OC)c1`, the growth rescue is 31.4%.

For `COC(=O)Cc1ccc(OC(=O)C2CCN(S(=O)(=O)c3ccc(OC)c(OC)c3)CC2)cc1`, the growth rescue was -14.9%.

As for `O=C(CNC(c1ccccc1)c1ccccc1)Nc1ccc(F)cc1`, the growth rescue is 14.1%.

With `COc1cc(/C(=C/c2ccccc2)c2ccccc2)c2c(c1)oc1ccccc12`, the growth rescue is 1.69%.

As to `COc1ccc(CNC(=O)COc2cccnc2[N+](=O)[O-])cc1`, the growth rescue is -4.39%.

Consider `Cc1ccc(S(=O)(=O)N(CC(=O)NCCSC2CCCCC2)c2ccccc2F)cc1`, for which the growth rescue is 1.9%.

For the compound `Cc1ccc(S(=O)(=O)n2cnc3ccccc32)c(C)c1`, the growth rescue is -12.4%.

`COc1cccc2cc(C(=O)N(C)C)c(=O)oc12`: the growth rescue is 0.334%.

Consider `Cc1ccc(N(C(=O)c2ccc(S(=O)(=O)N(C)C)cc2)C2C=CS(=O)(=O)C2)cc1` (stereo unspecified), for which the growth rescue is -4.36%.

As for `O=C(NC1CCCCC1)c1ccc2c(=O)n(CC3CCCO3)c(=O)[nH]c2c1` (stereo unspecified), the growth rescue was 2310% (active).

In the case of `COc1ccc(CCNC(=O)C(=O)NCC2OCCN2S(=O)(=O)c2ccc(OC)c(C)c2)cc1` (stereo unspecified), the growth rescue is 0.71%.

With `Cc1nnc(SCc2cc(=O)[nH]c(N3CCN(Cc4ccccc4)CC3)n2)s1`, the growth rescue is 18.3%.

`COC(=O)c1c(-c2cccs2)csc1NC(=O)CSc1ncnc2sc(C)c(C)c12`: the growth rescue was -4.24%.

With `COc1ccc(C(C[N+](=O)[O-])n2nc(C)cc2C)cc1` (stereo unspecified), the growth rescue is 383% (active).

In the case of `COC(=O)c1cc(S(=O)(=O)Nc2ccc(C)c(F)c2)c[nH]1`, the growth rescue was -5.05%.

Turning to `COc1cc(-c2nc(S(=O)(=O)c3ccc(Cl)cc3)c(N(C)C)o2)cc(OC)c1OC`, the growth rescue was 9.48%.

Regarding `Cc1ccc(CN2CCCOCCS2(=O)=O)cc1`, the growth rescue was -17.5%.

Consider `Cc1cc(S(=O)(=O)c2cc3ccc(O)c(C)c3oc2=O)ccc1F`, for which the growth rescue was 2.17%.

As for `COc1ccc(OC)c(NC(=O)c2ccc3c(c2)C(=O)N(c2ccc(OC(C)=O)cc2)C3=O)c1`, the growth rescue was -1.05%.

As for `Cc1ccccc1-c1nc(CS(=O)(=O)CC(=O)N2CCc3ccccc3C2)c(C)o1`, the growth rescue is -11.2%.

For `Nc1c(-c2cccc(Cl)c2)cnn1-c1cccc([N+](=O)[O-])c1`, the growth rescue was 0.816%.

As for `COc1cc(CNCc2ccc3c(c2)OCO3)c([N+](=O)[O-])cc1OC`, the growth rescue is 1080% (active).

With `Cc1ccc(Cc2nnc(SCC(=O)Nc3ccc(C)cc3C)[nH]c2=O)cc1`, the growth rescue is 3.03%.

Regarding `COc1ccc(/C=C(\C#N)C(=O)NCCCn2ccnc2)cc1`, the growth rescue is 429% (active).

Regarding `Cc1cc(C)n(C(=O)c2ccc(S(=O)(=O)N3CCCC3)cc2)n1`, the growth rescue is 1400%.

For the compound `COC(=O)c1scc(C)c1NC(=O)CSc1ccc(Cl)cc1`, the growth rescue is -2.32%.

With `CC12CN(NC(=O)c3ccc(Cl)cc3)C3(C#N)CC1CCC23C` (stereo unspecified), the growth rescue was 42.1%.

As to `COCC1CCN(C(=O)CCc2nnc(C3(c4ccc(Cl)cc4)CCC3)o2)C1` (stereo unspecified), the growth rescue is -10.9%.

For `Cc1ccc(C(C(=O)NC2CCCCC2)N(C(=O)c2csnn2)C2CC2)o1` (stereo unspecified), the growth rescue was -6.5%.

For the compound `O=C(COC(=O)c1ccc(F)cc1)NCCCc1ccccc1`, the growth rescue is -3.97%.

For `Cc1ccc(S(=O)(=O)N2CCOCC2)cc1C(=O)NCc1ccc(F)cc1`, the growth rescue is 2.54%.

`CCCCOC(=O)c1ccc(N2C(=O)CC(N3CCN(C/C=C/c4ccccc4)CC3)C2=O)cc1` (stereo unspecified): the growth rescue was -18%.

As for `Cc1ccc(/C=N/NC(=O)c2sccc2OCc2ccc(F)cc2)cc1`, the growth rescue is 17.9%.

For the compound `COc1ccc(OC)c(NC(=O)COC(=O)Cc2ccsc2)c1`, the growth rescue was 24.6%.

For `COc1ccccc1CC(=O)Nc1ccc([N+](=O)[O-])cc1OC`, the growth rescue was -7.23%.

Take `COc1ccc(C(=O)OCC(=O)c2ccc(C)c(S(=O)(=O)N3CCOCC3)c2)cc1OC`: the growth rescue was 625% (active).

In the case of `CCCC1(C(=O)OCC)NC(c2ccc(N(C)C)cc2)C2C(=O)N(c3ccc4c(c3)OCCO4)C(=O)C21` (stereo unspecified), the growth rescue is -0.477%.

As for `O=C1CC2(CCN(C(=O)COc3ccc(F)cc3)CC2)Oc2ccccc21`, the growth rescue is 269% (active).

As for `COc1ccc(N2CC(C(=O)NCCS(=O)(=O)N3CCN(c4ccccc4)CC3)CC2=O)cc1` (stereo unspecified), the growth rescue is 3.93%.

As to `N#CC1=C(N)Oc2[nH]c(=S)[nH]c(=O)c2C12C(=O)Nc1ccccc12` (stereo unspecified), the growth rescue is -12%.

Take `CN1CCN(S(=O)(=O)c2cccc(C(=O)Nc3cccc(S(N)(=O)=O)c3)c2)CC1`: the growth rescue is -8.57%.

`CCOc1ccc2nc(N(CCCN(C)C)C(=O)c3ccc(C(=O)c4ccccc4)cc3)sc2c1`: the growth rescue is 1.2%.

With `CC(CN1CCCCC1)c1ccccc1` (stereo unspecified), the growth rescue is 7.87%.
